In PubChem BioAssay (NCI):
About 83,000 compounds went through this panel and 20% of them were active in at least one assay; those are over-represented in the sample as a whole.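 Negative percent growth values reflect cell death: -40 means 40% of the cells present at the start died, and -100 means all died.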 Unmarked numbers belong to inactive results. The source made the active and inactive calls. Rule for the calls: active = growth percent below 10; inactive = the rest.

Assays:
Assay in all cases: NCI-60 one-dose screen, 48 h (100 = growth as untreated, 0 = no growth, -100 = all killed)
Details in all cases: 10 µM unless noted
HCT-15 colon = tested on: HCT-15 colon
HT29 colon = tested on: HT29 colon
SNB-75 CNS = tested on: SNB-75 CNS
SNB-19 CNS = tested on: SNB-19 CNS
PC-3 prostate = tested on: PC-3 prostate
SK-MEL-5 melanoma = tested on: SK-MEL-5 melanoma
UACC-62 melanoma = tested on: UACC-62 melanoma
LOX IMVI melanoma = tested on: LOX IMVI melanoma
SK-MEL-28 melanoma = tested on: SK-MEL-28 melanoma
U251 CNS = tested on: U251 CNS

Row | SMILES | growth (HCT-15 colon) | growth (HT29 colon) | growth (SNB-75 CNS) | growth (SNB-19 CNS) | growth (PC-3 prostate) | growth (SK-MEL-5 melanoma) | growth (UACC-62 melanoma) | growth (LOX IMVI melanoma) | growth (SK-MEL-28 melanoma) | growth (U251 CNS) [%]
1 | COC(=O)c1cc(=O)nc(N/N=C/c2ccccc2O)s1 | 70.4% | 92.9% | 110% | 95.3% | 86.3% | 91.6% | 94.8% | 82.3% | 101% | –
2 | CCCCCSc1ccc2nc(NC(=O)OCCC)sc2c1 | 26.1% | 15.9% | 13.3% | 40.9% | 27.7% | 17.7% | 31.1% | 38.6% | 70.9% | –
3 | N=C(N)c1ccc(-c2ccc(-c3cc(Cl)cc(Cl)c3)s2)cc1 | -85.9% (active) | -38% (active) | -90.6% (active) | -73.5% (active) | -81.6% (active) | -93.7% (active) | -80.4% (active) | -78.6% (active) | -86.4% (active) | –
4 | CCOC(=O)c1c(C)oc2ncnc(Nc3ccc(NC(=O)Nc4ccc(CC)cc4)cc3)c12 | 105% | 103% | 80.6% | 98% | 90.8% | 93.8% | 108% | 100% | 105% | –
5 | COc1cc2c(c3c1c(=O)c1cccc(F)c1n3C)C=CC(C)(C)O2 | 71.8% | 74.6% | 99.1% | 104% | 72.3% | 94.2% | 75.6% | 88.8% | 94.4% | –
6 | COc1cc(OC)cc(-c2ccc(-c3ccc(C(=N)N)cc3)s2)c1 | -79.6% (active) | -68.8% (active) | -94.9% (active) | -71.8% (active) | -94.7% (active) | -100% (active) | -85.1% (active) | -86.3% (active) | -87.7% (active) | –
7 | CSc1nc(N)n2nccc2n1 | 108% | 102% | 78.5% | 99.7% | 93.5% | 98.8% | 98.6% | 97.4% | 98.5% | –
8 | CN1NC(c2ccccc2)NN(C)C1=O | 96.6% | 107% | 77.8% | 97.2% | 88.6% | 97.8% | 91.6% | 92.5% | 107% | –
9 | Nc1nc2c(c3cnccc13)C(c1cccc(Br)c1)Cc1cnccc1-2 (stereo not drawn) | 7.06% (active) | 4.32% (active) | 18.9% | 24% | 11.6% | -30.4% (active) | 21.8% | 8.43% (active) | 49.4% | –
10 | CC[C@@H](C)/C=C(C)/C=C/C(=O)c1c(O)c(-c2ccc(OC(=O)[C@@]34CC[C@@](C)(C(=O)O3)C4(C)C)cc2)cn(O)c1=O | 27% | 59.7% | 30.6% | 36.8% | – | – | 5.24% (active) | 0.589% (active) | 26.8% | 15.7
11 | COc1cc2ncnc(-n3ncc4cc(NC(=O)Nc5ccc(Cl)c(Cl)c5)ccc43)c2cc1OC | -35.7% (active) | -16.7% (active) | -57.7% (active) | 10.4% | -57.1% (active) | -82.8% (active) | -68.5% (active) | -77.7% (active) | -70.9% (active) | –
12 | CCOC(=O)c1csc(-c2ccc(COC(=O)c3ccccc3)o2)n1 | 96% | 104% | 92% | 97.5% | 96.6% | 98.2% | 102% | 110% | 101% | –
13 | N=C(N)c1ccc(-c2ccc(-c3ccc(F)cc3)s2)cc1 | -92.8% (active) | -64.1% (active) | -99.2% (active) | -86.5% (active) | -94% (active) | -99% (active) | -91.8% (active) | -95.1% (active) | -85.9% (active) | –
14 | Nc1ncn([C@@H]2O[C@H](CO)[C@@H](O)C2(F)F)c(=O)n1 | 52.2% | 70.1% | 65% | 58.9% | 63.6% | 70.8% | 47.3% | 34.5% | 78.5% | –
15 | CCOC(=O)c1c(C)oc2ncnc(Nc3ccc(C(=O)NCCc4ccccc4)cc3)c12 | 92.3% | 58.9% | 7.02% (active) | 84.1% | 59.2% | 85.6% | 95% | 75.2% | 87.9% | –
16 | O=C1Nc2ccccc2/C1=C/c1cn(CC(O)Cn2cc(/C=C3\C(=O)Nc4ccccc43)c3ccccc32)c2ccccc12 (stereo not drawn) | -69.8% (active) | -20.2% (active) | -95.9% (active) | -43% (active) | -86.3% (active) | -80.2% (active) | -75.2% (active) | -84.5% (active) | -85% (active) | –

Row | SMILES | growth (HCT-15 colon) | growth (HT29 colon) | growth (SNB-75 CNS) | growth (SNB-19 CNS) | growth (PC-3 prostate) | growth (SK-MEL-5 melanoma) | growth (UACC-62 melanoma) | growth (LOX IMVI melanoma) | growth (SK-MEL-28 melanoma) | growth (U251 CNS) [%]
17 | Nc1nc2c(c3ncncc13)C(c1cccc(C(F)(F)F)c1)Cc1ncncc1-2 (stereo not drawn) | 27% | 9.73% (active) | 8.31% (active) | 33.9% | 26.4% | – | 43.4% | 36.8% | 63.7% | –
18 | CCCCCCC(C(=O)OCC)(C(=O)OCC)C1CCCCCC1 | 97.5% | 98.1% | 83.7% | 99.2% | 102% | 100% | – | 101% | 106% | –
19 | Br/C(=N\Nc1nn[nH]n1)c1ccccc1 | 96.6% | 110% | 80.8% | – | 96.1% | 102% | 101% | 86.3% | 109% | 99.6
20 | CCN(CC)CCOC(=O)c1cccnc1 | 98.7% | 107% | 79.6% | – | 99.7% | 98% | 103% | 90.9% | 98.4% | 97.7
21 | Nc1nc2c(c3cnccc13)C(c1cccc(Cl)c1)Cc1cnccc1-2 (stereo not drawn) | 7.84% (active) | 4.99% (active) | 21% | 29.2% | 12.8% | -16.3% (active) | 26.7% | 8.05% (active) | 56% | –
22 | Nc1nc2c(c3cnccc13)C(c1ccc(Cl)c(Cl)c1)Cc1cnccc1-2 (stereo not drawn) | -19.5% (active) | 8.17% (active) | -26.9% (active) | 13.7% | 5.13% (active) | -92.2% (active) | -37.3% (active) | -42.7% (active) | -41.3% (active) | –
23 | CC(=O)C(CO)C(=O)Nc1ccccc1 (stereo not drawn) | 98.8% | 101% | 63.3% | 101% | 102% | 103% | 98.2% | 83.7% | 99.8% | –
24 | O=C(Nc1ccccc1)Nc1ccc(Nc2ncnc3sc4c(c23)CCCC4)cc1 | 110% | 96.2% | 93.3% | 95.9% | 89.9% | 97.3% | 97.9% | 99.5% | 116% | –
25 | CCCCCSc1ccc2nc(NC(=O)OCC)sc2c1 | 25.2% | 13.2% | 0.686% (active) | 37.4% | 21.3% | 5.59% (active) | 29.2% | 38.4% | 61.9% | –
26 | COc1cc(OC)c(NC(=O)n2ncc3cc(Nc4ncnc5ccccc45)ccc32)cc1Cl | 93.8% | 80.3% | 118% | 90.6% | 97.5% | 94.3% | 105% | 102% | 98.7% | –
27 | COc1nc(OC)nc(-c2cc(C(=O)c3ccc(Br)cc3)n3cc(C)cc(C)c23)n1 | 90.7% | 74.9% | -32.2% (active) | 28.9% | 72.5% | 87.8% | 92.1% | 3.88% (active) | 84.7% | –
28 | O=c1c(N=Nc2nccs2)c(-c2ccccc2)[nH]n1-c1nc(-c2ccccc2)cs1 | 19.5% | 32.2% | 61% | 24.4% | 32.8% | 15.2% | – | 44.3% | 47.1% | –
29 | C=CCN(C)C | 113% | 113% | – | 102% | 105% | – | 101% | 99.8% | 110% | 102
30 | BrCCCOc1ccc(Oc2ccc(OCCCBr)cc2)cc1 | – | 107% | 86.6% | 92.5% | 101% | 97% | 94.5% | 50.5% | 99% | 88.1
31 | CCCCCN1CCN(C(CC(=O)c2ccccc2)C(=O)c2ccccc2)CC1 (stereo not drawn) | 94.5% | 96.4% | 100% | – | 92.6% | 106% | – | 82.8% | 119% | 92.6
